# Results filed as inconclusive are left out. The source made the active and inactive calls. Calls follow the shape of the full dose curve.
# Target: Peroxisome proliferator-activated receptor delta (Homo sapiens) (UniProt Q03181)
# Assay: qHTS assay for small molecule agonists of peroxisome proliferator-activated receptor delta signaling (AID 588534);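 also: 0% = DMSO basal wells and 100% = positive control agonist at 10 µM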
# Conditions: HEK293T PPARdelta-UAS-bla, beta-lactamase ratio, 18 h; series mostly up to 76.7 µM; activation: at the top concentration
# Source text: NIH Chemical Genomics Center [NCGC] U.S. Environmental Protection Agency [EPA] National Institutes of Environmental Health Sciences [NIEHS] National Toxicology Program [NTP] NCGC Assay Overview The Peroxisome proliferator-activated receptors (PPARs) are lipid-activated transcription factors of the nuclear receptor superfamily with three distinct subtypes namely PPAR alpha, PPAR delta (also called PPAR beta) and PPAR gamma. All these subtypes heterodimerizes with Retinoid X receptor (RXR) and have different physiological functions. […] This role of PPAR delta implicates the potential use of its ligands in the treatment of metabolic disorders.
# Compounds were screened in a titration series in 1536-well format. […] Concentration-response titration points for each compound were fitted to the Hill equation yielding concentrations of half-maximal stimulation (EC50) and maximal response (efficacy) values. qHTS protocol for PPAR-delta beta-lactamase assay in agonist mode [Step] [Parameter] [Value] [Description] 1. Reagent; 6 uL; 4000 cells/well 2. Incubation; 37 C for 5 hrs 3. Compounds; 23 nL; 0.59 nM to 92 uM 4. […] Incubation; 37 C for 18 hrs 6. Detection reagent; 1 uL of CCF4-dye 7. Incubation; RT for 2 hrs 8. Detection; Fluorescence; Envision plate reader
# Chain of Peroxisome proliferator-activated receptor delta (Homo sapiens) (Q03181 whole entry, looked up): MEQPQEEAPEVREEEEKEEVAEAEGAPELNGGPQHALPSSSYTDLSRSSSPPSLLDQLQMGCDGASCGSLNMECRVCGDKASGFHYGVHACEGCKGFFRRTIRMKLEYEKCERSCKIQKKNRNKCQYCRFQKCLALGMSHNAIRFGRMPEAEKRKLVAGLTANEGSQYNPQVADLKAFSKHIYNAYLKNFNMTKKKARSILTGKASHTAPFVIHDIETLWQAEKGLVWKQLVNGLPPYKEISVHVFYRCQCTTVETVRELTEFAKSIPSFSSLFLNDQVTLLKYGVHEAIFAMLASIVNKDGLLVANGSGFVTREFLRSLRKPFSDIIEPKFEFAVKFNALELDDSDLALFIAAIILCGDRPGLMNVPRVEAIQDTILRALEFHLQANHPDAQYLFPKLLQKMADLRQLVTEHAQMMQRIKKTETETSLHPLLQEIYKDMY
Compound,activation,outcome
CCCCCCCCCCCCc1ccccc1,7.07% (inactive),–
CCOCCOCC,10.5% (inactive),–
O=C(O)COc1ccc(Cl)cc1,-14.4% (inactive),–
CCc1ccccc1,-0.0958% (inactive),–
CCCCC(=O)N(C)C,9.07% (inactive),–
CC(C)C1(C)N=C(c2ncccc2C(=O)O)NC1=O (stereo not given),-11.5% (inactive),–
CCCCCCCC/C=C\CCCCCCCC(=O)N(CCO)CCO,-8.61% (inactive),–
c1ccc(OCCOc2ccccc2)cc1,-0.21% (inactive),–
O=C(Cl)c1cccc([N+](=O)[O-])c1,0.585% (inactive),–
C#CCN1C(=O)COc2cc(F)c(N3C(=O)C4=C(CCCC4)C3=O)cc21,-2.05% (inactive),–
Cc1cc(C2CC2)nc(Nc2ccccc2)n1,-1.16% (inactive),–
Cc1ccc(CO)cc1,6.92% (inactive),–
CC(c1ccc(O)cc1)(c1ccc(O)cc1)c1ccc(O)cc1,-8.01% (inactive),–
Nc1ccc(N=Nc2ccccc2)c(N)c1,-8.6% (inactive),–
CC/C(=N\OC/C=C/Cl)C1=C(O)CC(C2CCOCC2)CC1=O (stereo not given),-5.2% (inactive),–
CCCCCCCCCCCCCCCCN(C)C,2.03% (inactive),–
CC1(C)[C@H](C(=O)O[C@H](C#N)c2cccc(Oc3ccccc3)c2)[C@@H]1/C=C(\Cl)C(F)(F)F,-0.459% (inactive),–
CCOP(=O)(NC(C)C)Oc1ccc(S(C)(=O)=O)c(C)c1 (stereo not given),0.62% (inactive),–
CSc1ccc(C=O)cc1,12.5% (inactive),–
O=C(O)C(Oc1ccc(Cl)cc1)Oc1ccc(Cl)cc1,-7.4% (inactive),–

Compound,activation,outcome
CCCN(CC)CC1COC2(CCC(C(C)(C)C)CC2)O1 (stereo not given),-12.2% (inactive),–
CC(=O)OC(C(=O)c1ccccc1)c1ccccc1 (stereo not given),-4.1% (inactive),–
FC(F)C(F)(F)OCC(Cn1cncn1)c1ccc(Cl)cc1Cl (stereo not given),-6.85% (inactive),–
CCCCOCCO,–,inactive
CCC1CO1 (stereo not given),4.75% (inactive),–
[CH3][Sn]([Cl])([Cl])[Cl],0.329% (inactive),–
CCCCN(CC)c1c([N+](=O)[O-])cc(C(F)(F)F)cc1[N+](=O)[O-],-2.83% (inactive),–
CC(O)CN(CC(C)O)CC(C)O (stereo not given),-1.82% (inactive),–
CC(=O)Nc1ccc(N=Nc2cc(C)ccc2O)cc1,-3.86% (inactive),–
CCN(Cc1ccccc1)c1ccccc1,8.32% (inactive),–
Cc1ccc(S(=O)(=O)Oc2ccc(N=Nc3ccc(-c4ccc(N=Nc5c(O)ccc6cc(S(=O)(=O)O)cc(S(=O)(=O)O)c56)c(C)c4)cc3C)cc2)cc1,3.72% (inactive),–
CCCCCCCCCCCCCCCO,0.0793% (inactive),–
CS/C(=N\O)C(=O)N(C)C,-5.66% (inactive),–
CCCCC,10.7% (inactive),–
CCCCCCCCCC(=O)OC,-3.46% (inactive),–
BrC1CCC(Br)C(Br)CCC(Br)C(Br)CCC1Br (stereo not given),1.74% (inactive),–
CCCCC(CC)CN (stereo not given),–,inactive
CCC(C)(C)c1cc(-n2nc3ccccc3n2)c(O)c(C(C)(C)CC)c1,-2.74% (inactive),–
CNc1cnn(-c2cccc(C(F)(F)F)c2)c(=O)c1Cl,-6.08% (inactive),–
CN(C)CCCCl,4.97% (inactive),–

# From PubChem BioAssay (NCATS)
